# In the library only some 1% were active in any assay of this set; here they are far more common.
# FEN1 inh – inhibitors of human flap endonuclease 1; P39748; Recombinant FEN1 flap cleavage, fluorescence, 15 min; Potency, µM (highest dose often 114 µM), inactives show top-dose activity change, negative = inhibition, most hits filed as inhibitors; actives 0.35% (n = 390,000); AID 588795; further: nearly all actives have a fitted effect of over 65% in size
#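 Enzyme 10 nM, 15 min RT preincubation with compound; start with substrate 50 nM final; reads at 0 and 15 min; qHTS titration, four-parameter Hill fit.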
# L3MBTL1 block – L3MBTL1 (human) inhibition; Q9Y468; AlphaScreen L3MBTL1–H3K9me1 peptide binding; Potency, µM (top dose mostly 57.1 µM), for the others: at the highest dose activity, negative = inhibition, actives largely listed as inhibitors; actives 0.66% (n = 230,000); further: nearly all actives have a fitted effect of over 60% in size
#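 Displacement of a biotinylated histone H3(1-15) peptide monomethylated at Lys9 (75 nM) from L3MBTL1 (50 nM) was measured by AlphaScreen after a 30 min room-temperature compound incubation; cefsulodin titration served as intraplate control.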
# WRN helicase inh – inhibitors of human WRN helicase; AID 651768; Potency, µM (series often up to 114 µM), for inactives: at the top dose activity change, negative = inhibition, usual class: inhibitors; Q14191; WRN helicase unwinding, fluorescent forked duplex, kinetic; actives 0.46% (n = 360,000); further: nearly all actives have a fitted effect of over 55% in size
#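 WRN at 20 nM final preincubated with compound 15 min at room temperature; reaction started with 100 nM fluorophore/quencher forked duplex oligonucleotide and 2 mM ATP final. Unwinding followed kinetically by red fluorescence (ex 525, em 598 nm).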
# APEX1 inh – blocks human APE1 abasic DNA cleavage. recombinant APE1, TAMRA/BHQ-2 abasic DNA cleavage fluorescence. actives 0.35% (n = 350,000). Potency, µM (highest dose often 65.8 µM), inactives show at the top dose activity change, negative = inhibition, most hits filed as inhibitors. P27695;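 further: plate controls were vehicle for no effect and reference inhibitor for full effect; nearly all actives have a fitted effect of over 55% in size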
#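 Measures dequenching upon AP-site incision of a 5'-TAMRA/3'-BHQ-2 THF-containing duplex, 50 nM; human APE1 0.75 nM after 15 min room-temperature exposure to compound; kinetic three-point read at one-minute spacing.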
# RECQ1 inh-1 – blocks DNA unwinding by human RECQ1. P46063. Potency, µM (highest dose often 57.3 µM), without a hit: at the top dose activity, negative = inhibition, most hits filed as inhibitors. RECQ1 DNA unwinding, red fluorescence kinetic read. actives 0.54% (n = 240,000);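 further: plate controls were vehicle for no effect and no enzyme for full effect; nearly all actives have a fitted effect of over 30% in size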
#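 50 nM RECQ1T1 preincubated 15 min with compound in Tris pH 8.0 buffer with MgCl2, DTT, Tween-20 and 2.5 ug/ml poly(dI-dC); started with 200 nM TAMRA/BHQ-2 forked duplex and 2 mM ATP. Unwinding read as fluorescence (525/598 nm), two reads 2 h apart.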
# BLM helicase inh – Bloom syndrome helicase (human) inhibition; Potency, µM (top dose mostly 56.1 µM), for the others: at the top dose activity change, negative = inhibition, hits mostly inhibitors; actives 0.2% (n = 350,000); P54132; recombinant BLM DNA unwinding, fluorescence dequenching;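 further: plate controls were vehicle for no effect and no enzyme for full effect; nearly all actives have a fitted effect of over 35% in size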
# RECQ1 inh conf – confirmation of human RECQ1 helicase inhibitors; RECQ1 helicase DNA unwinding, fluorescence; actives 28% (n = 610); Potency, µM (top dose mostly 229 µM), without a hit: at the top dose activity change, negative = inhibition, hits mostly inhibitors; AID 2708; shares compounds with RECQ1 inh-1; further: nearly all actives have a fitted effect of over 45% in size
# ADP FP counter – counter-screen for RECQ1 inhibitors: ADP displacement. actives 27% (n = 530). AID 2711. Potency, µM (doses to about 228 µM), for inactives: at the top dose activity change, negative = inhibition, most hits filed as inhibitors. shares compounds with RECQ1 inh-1. ADP fluorescence polarization displacement counterscreen; further: nearly all actives have a fitted effect of over 45% in size
# RECQ1 inh-2 – RECQ1 helicase inhibition confirmed, round 2; shares compounds with RECQ1 inh-1; recombinant RECQ1 DNA unwinding, red fluorescence; Potency, µM (top dose mostly 119 µM), inactives show at the highest dose activity, negative = inhibition, hits mostly inhibitors; actives 15% (n = 1,100); AID 504841; further: nearly all actives have a fitted effect of over 50% in size
# * hit, by the source's call; i = inactive; ? = inconclusive; / = not tested or not shown; [ ] = remark or other dose. The call rests on the fitted dose curve; in most records, active means well fitted curve in the direction sought with a large enough effect; inconclusive means small, poorly fitted or top-dose-only effect, or another doubt; inactive means no such curve, though single readings can be large; an effect the other way counts as inactive or inconclusive. Unless noted, on the % scale 0 is the no-effect control and ±100 the full control effect; potency means the concentration at half of the fitted maximal effect.
SMILES,FEN1 inh,L3MBTL1 block,WRN helicase inh,APEX1 inh,RECQ1 inh-1,BLM helicase inh,RECQ1 inh-2,others
CNc1ccc(Br)cc(C(=O)/C=C/c2ccc3c(c2)OCO3)c1=O,50.1µM*,28.2µM*,?,?,?,-22.7%,?,
Cc1nnc2ccc(-c3cccc(NC(=O)Cc4cccs4)c3)nn12,-3.7%,/,-3.3%[11.6 µM],3.0%,?,-12.7%,-25.2%,
COc1ccc(/C=N/NC(=O)c2cccnc2)cc1COc1ccc([N+](=O)[O-])c(C)c1,-13.6%,-22.4%,-3.3%,-7.3%,-14.1%,0.5%,/,
CN(C)CCN(Cc1ccco1)S(=O)(=O)c1cc2c(cc1Cl)NC(=O)CO2,-4.3%,/,/,/,/,4.6%,/,
Cc1cccc(N(C(=O)c2ccc(Cl)cc2)C2CS(=O)(=O)CC2OC(=O)c2ccc(Cl)cc2)c1 (stereo not given),-11.4%,-3.2%,-12.7%,7.6%,?,-7.2%,-11.3%,
COc1ccc(-c2ccc3nnc(-c4ccccc4OC)n3n2)cc1OC,/,/,/,54.4%,/,/,/,
COc1ccc(/C=N/NC(=O)c2ccccc2OC)cc1COc1ccc(C)cc1,-1.6%,/,-26.4%,6.4%,/,-2.9%,/,
CCn1c(=O)c(C(=O)NNS(=O)(=O)c2ccc(Br)cc2)c(O)c2ccccc21,?,4.9%,-2.8%,8.4%,?,-15.1%,?,
COc1ccc(-c2nn(-c3ccccc3)cc2/C=C/C(=O)O)cc1[N+](=O)[O-],7.5%,?,-10.0%,-8.5%,?,10.2%,-4.8%,
CCc1ccc2[nH]c(=O)c(CN(Cc3ccccc3OC)Cc3nnnn3Cc3ccco3)cc2c1,-17.2%,-16.3%,-8.7%,?,?,-8.2%,-19.4%,
O=C(Nc1ccc(-c2nc3ccccc3o2)cc1)c1cc(-n2cnnc2)ccc1Cl,-17.9%,-6.0%,-4.4%,-1.2%,-1.6%,1.9%,/,
Cn1cnc([N+](=O)[O-])c1Oc1cccc2ccccc12,-4.6%,4.0%,-26.1%[57.1 µM],17.9%,5.01µM*,0.7%,-15.9%,
O=C(O)CSc1nnc(Cn2nnc3ccccc32)n1CCc1ccccc1,4.0%,10.2%,1.5%,9.6%,0.4%,-2.3%,/,RECQ1 inh conf=8.4%;ADP FP counter=7.8%
O=C(NCc1ccco1)C(=O)NCC1OCCN1S(=O)(=O)c1cc(F)ccc1F (stereo not given),-1.7%,/,1.4%,?,17.8µM*,-11.9%,/,RECQ1 inh conf=5.8%[114 µM];ADP FP counter=-2.8%[91.9 µM]
O=C(NCCN1CCOCC1)C1(C(F)(F)F)C/C(=C/CCO)CCCO1 (stereo not given),15.2%,/,/,1.9%,i,4.6%,/,
Nc1c(C(=O)Nc2ccccc2F)sc2nc(-c3cccnc3)ccc12,0.6%,/,-5.5%,12.5%,31.6µM*,-6.2%,-14.5%,
CCOC(=O)C1CCN(C(=O)Nc2ccc3nc(-c4ccco4)c(-c4ccco4)nc3c2)CC1,?,3.55µM*,35.5µM*,7.94µM*,10µM*,4.47µM*,?,
COC(=O)c1ccccc1NC(=O)NCCc1c(C)nn(C)c1C,-0.5%,/,/,/,/,1.2%,/,
COCCCN(C(=O)c1cc2c(s1)CCC2)c1c(N)n(Cc2ccccc2)c(=O)[nH]c1=O,-4.6%,?,?,?,14.1µM*,?,?,RECQ1 inh conf=39.8µM*;ADP FP counter=?
CCOC(=O)C1=C(c2ccccc2)N=c2s/c(=C\c3ccc(O)cc3)c(=O)n2C1c1cccs1 (stereo not given),?,-1.7%,?,-0.2%,?,-12.4%,15.8µM*,
Cc1cccc(C(=O)Nc2ccc(C(=O)/C=C/c3cccnc3)cc2)c1,-15.2%,-3.1%,?,3.3%,1.12µM*,-14.8%,?,RECQ1 inh conf=-7.8%[114 µM]
c1cc2ccc3ccc(CN4CCOCC4)c4ccc(c1)c2c34,-25.3%,11.2%,2.1%,-6.0%,-5.3%,36.7%,/,
O=C1CCCC/C1=C\Nc1ccc(O)cc1,-3.1%,?,-4.2%,?,?,-9.1%,-25.4%,
O=C(COc1c(Cl)cccc1Cl)NN1C(=O)CSC1=S,10.3%,-17.2%,-12.0%[11.6 µM],-6.4%,?,-6.8%,-9.6%,
O=C(Cn1nnc(-c2ccc(S(=O)(=O)N3CCCC3)cc2)n1)Nc1ccccc1-n1cccc1,-14.6%,-9.3%,-7.5%,-6.8%,i,-6.3%,/,RECQ1 inh conf=4.0%;ADP FP counter=0.1%
SMILES,FEN1 inh,L3MBTL1 block,WRN helicase inh,APEX1 inh,RECQ1 inh-1,BLM helicase inh,RECQ1 inh-2,others
COc1ccc(-n2c(=O)c3sc4ccccc4c3n(CC(=O)NCc3ccccc3)c2=O)cc1,21.6%,/,/,/,/,-6.1%,/,
Cc1ccc2c(C)c(C(=O)N(Cc3ccc(Cl)cc3)C3CCS(=O)(=O)C3)oc2c1 (stereo not given),0.6%,/,/,/,/,-12.3%,/,
[O-][n+]1c2c(nn1-c1ccccc1)/C(=N/O)CCC2,-2.8%,4.7%,-2.1%,2.0%,i,-0.8%,/,
CCN(CC)CCOc1c(Br)ccc2c1sc1nc3n(c(=O)c12)CCC3,50.1µM*,-0.4%,8.1%[57.1 µM],-0.1%,?,177.1%,-22.7%,
Nc1nnc(CC(=O)N/N=C/c2cccc([N+](=O)[O-])c2)s1,-4.7%,0.7%,-36.7%,-0.4%,-11.6%,0.1%,/,
COCCNC(=O)C1(C)CCCN(Cc2cccc(OC(=O)c3ccccc3)c2)C1 (stereo not given),/,/,1.4%,/,/,/,/,
COc1cc2c(cc1/C=C1/NC(=O)N(CC(=O)Nc3ccccc3)C1=O)OCO2,-1.0%,0.5%,-13.9%[57.1 µM],-2.1%,-0.4%,-4.7%,/,
C=CCn1c(NC(=O)c2ccc(Br)o2)c(S(=O)(=O)c2ccccc2)c2nc3ccccc3nc21,-23.4%,?,?,?,?,?,-12.7%,
O=C(O)c1cc2ccccc2c(Cc2cc3ccccc3c(C(=O)O)c2O)c1O (tested in a mixture with another compound),/,/,/,?,17.8%[25.9 µM],1.0%[21.4 µM],/,
C=CCn1c(=O)/c(=C/c2ccc(C)o2)s/c1=C(/C#N)C(=O)c1ccccc1,-5.4%,?,-3.2%,-2.9%,31.6µM*,-15.6%,?,

# Compound activity (PubChem)
